# Compounds without any hit were thinned out: in the full panel of roughly 79,000, 15% have a hit. Unmarked numbers belong to inactive results. Calls of active or inactive are those of the source. Cut-off read from the data, not from the text of the source: active = growth inhibition above about 70%; inactive = the rest.
# Assay: NCI Yeast Anticancer Drug Screen. Data for the mlh1 strain (AID 171);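 note: 0% = growth of vehicle-treated control cultures of the same strain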
# Settings: S. cerevisiae mlh1 strain growth inhibition, stronger effect = higher value
# Procedure: Growth inhibition of yeast strains with defined genetic alterations is measured as a screen for potential anti-cancer activity. Selected strains with alterations in DNA damage repair or cell cycle control were exposed to compounds and growth inhibition was measured relative to vehicle treated controls. The strain used in this assay is mlh1
SMILES,growth inhibition (at 1.2 µM),growth inhibition (at 3.7 µM),growth inhibition (at 11.0 µM),growth inhibition (at 33.0 µM),growth inhibition (at 100.0 µM)
O=C(/C(=C/c1ccccc1)CBr)c1ccccc1,3%,11%,67%,97% (active),99% (active)
[N-]=[N+]=NC1CC(n2ccc(=O)[nH]c2=O)OC1COC(c1ccccc1)(c1ccccc1)c1ccccc1 (stereo not given),0%,2%,25%,71% (active),77% (active)
CC[N+]1(C)CCC(O)(/C=C/c2ccc(Cl)c(Cl)c2)C(C(=O)/C=C/c2ccc(Cl)c(Cl)c2)C1 (stereo not given),6%,45%,99% (active),99% (active),99% (active)
Cc1nc2ccc(Br)cc2c(=O)n1-c1ccc(NC2OCC(O)C(O)C2O)cc1 (stereo not given),9%,9%,19%,52%,90% (active)
CCCC(=O)OC(OC(=O)CCC)c1ccc([N+](=O)[O-])o1,-5%,-2%,0%,7%,20%
CCOC(=O)c1[nH]c2cccc3c2c1CC(Br)C3=O (stereo not given),-27%,-19%,-11%,53%,83% (active)
CN(Cc1cccc2ccccc12)Cc1cccc2ccccc12,4%,2%,-2%,-10%,13%
O=C1c2ccccc2C2CCC1c1ccccc12 (stereo not given),-3%,6%,14%,28%,94% (active)

# — PubChem BioAssay (NCI)
